# Results filed as inconclusive are left out. Where a call stands in place of a potency, no number is given. The source made the active and inactive calls. Unless noted, the call rests on the fitted dose curve.
# Key:
# [1] = Nuclear factor erythroid 2-related factor 2/antioxidant responsive element (Nrf2/ARE) small molecule agonists: qHTS cell viability counter screen in human keratinocytes (AID 1919968; active means well fitted curve in the direction sought with a large enough effect in the repeat runs; an effect the other way counts as inactive or inconclusive; further: nearly all actives have a fitted effect of over 55% in size; further: potency means the concentration at half of the fitted maximal effect)
# Summary of the method: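 Viability counter-screen: KeratinoSens reporter cells, DMSO-delivered compounds, 23 h at 37 C, CellTiter-Fluor fluorescence.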
# [2] = biological target: KiSS-1 receptor (Homo sapiens) (UniProt Q969F8); assay: Human kisspeptin (KISS1R) small molecule agonists, calcium flux assay in KISS1R-HEK293 cells (AID 1920064; active means well fitted curve in the direction sought with a large enough effect in the repeat runs; an effect the other way counts as inactive or inconclusive)
# Chain of KiSS-1 receptor (Homo sapiens) (Q969F8 whole entry, looked up): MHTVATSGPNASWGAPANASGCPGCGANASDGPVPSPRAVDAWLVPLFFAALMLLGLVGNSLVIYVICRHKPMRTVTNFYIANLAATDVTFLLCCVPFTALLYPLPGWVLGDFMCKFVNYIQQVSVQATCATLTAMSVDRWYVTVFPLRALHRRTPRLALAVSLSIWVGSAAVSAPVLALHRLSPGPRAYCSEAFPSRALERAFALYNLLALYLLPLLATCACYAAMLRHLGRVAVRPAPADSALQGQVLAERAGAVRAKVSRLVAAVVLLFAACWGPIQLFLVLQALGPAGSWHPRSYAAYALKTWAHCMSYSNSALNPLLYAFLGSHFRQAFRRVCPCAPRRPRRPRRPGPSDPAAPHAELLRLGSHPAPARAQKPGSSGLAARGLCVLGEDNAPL
# Summary of the method: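 Intracellular calcium mobilization in KISS1R-HEK293 cells was recorded by fluorescence (Ex/Em 480/540) for 3 min following compound addition to cells pre-loaded 1 h with calcium dye.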
# [3] = G protein-coupled receptor (GPCR) small molecule agonists, calcium flux assay: HEK293 wild type cell line counter screen (AID 1920065)
# Summary of the method: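 In this agonist-mode screen, ATP is the positive control and DMSO the vehicle. Cells grow 18 h before a 1 h dye incubation at 37 C; signal is taken at Ex/Em 480/540 over 3 min.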
# [4] = p53 small molecule agonists, cell-based qHTS assay with human liver microsomes: qHTS cell viability counter screen (AID 1963579); further: nearly all actives have a fitted effect of over 45% in size; further: potency means the concentration at half of the fitted maximal effect
# Summary of the method: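 p53RE-bla cells (4,000/well) were pre-incubated 5 h at 37 C, then given compounds in DMSO plus human liver microsomes (0.5 mg/mL final) and NADPH (0.5 mg/mL final) for 16 h at 37 C. Viability was read by CellTiter-Glo luminescence.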
# [5] = p53 small molecule agonists, cell-based qHTS assay with rat liver microsomes: qHTS cell viability counter screen (AID 1963580); further: nearly all actives have a fitted effect of over 45% in size
# Summary of the method: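 In HCT-116 cells carrying a p53 response element-bla reporter, compounds were metabolically activated in situ by rat liver microsomes with NADPH over 16 h. Cell ATP content then served as the cytotoxicity measure.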
# [6] = p53 small molecule agonists, cell-based qHTS assay: qHTS cell viability counter screen (AID 1963581); further: nearly all actives have a fitted effect of over 45% in size
# Summary of the method: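 Compounds are pinned onto HCT-116 p53RE-bla cells and left 16 h at 37 C. Following the reporter FRET read, ATP is quantified by CellTiter-Glo luminescence after 30 min at room temperature.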
# [7] = biological target: 5-hydroxytryptamine receptor 2A (Homo sapiens) (UniProt P28223); assay: 5-hydroxytryptamine receptor 2A (HTR2A) small molecule antagonists, cell-based qHTS assay (AID 1963586); further: nearly all actives have a fitted effect of over 45% in size; further: potency means the concentration at half of the fitted maximal effect
# Chain of 5-hydroxytryptamine receptor 2A (Homo sapiens) (P28223 whole entry, looked up): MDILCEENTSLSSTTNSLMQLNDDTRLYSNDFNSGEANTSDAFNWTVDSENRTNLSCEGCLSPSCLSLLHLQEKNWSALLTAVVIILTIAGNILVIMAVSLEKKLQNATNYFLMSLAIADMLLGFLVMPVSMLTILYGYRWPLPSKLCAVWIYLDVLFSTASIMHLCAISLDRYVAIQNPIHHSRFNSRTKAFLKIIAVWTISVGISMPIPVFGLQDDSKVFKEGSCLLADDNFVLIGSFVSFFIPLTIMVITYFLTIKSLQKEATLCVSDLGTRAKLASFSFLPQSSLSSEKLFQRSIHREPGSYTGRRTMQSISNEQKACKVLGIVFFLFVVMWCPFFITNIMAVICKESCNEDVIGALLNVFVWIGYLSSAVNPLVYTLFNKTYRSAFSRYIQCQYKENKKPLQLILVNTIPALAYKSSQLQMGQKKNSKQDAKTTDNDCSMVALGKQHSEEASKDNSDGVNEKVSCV
# Summary of the method: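 Antagonist-mode intracellular calcium assay: DOI (4 nM) added after 5 min compound pre-incubation at room temperature to dye-loaded HTR2A-CHO cells. Fluorescence followed for 3 min, sampled every second.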
# [8] = biological target: 5-hydroxytryptamine receptor 2A (Homo sapiens) (UniProt P28223); assay: 5-hydroxytryptamine receptor 2A (HTR2A) small molecule agonists, cell-based qHTS assay (AID 1963587); further: nearly all actives have a fitted effect of over 30% in size; further: potency means the concentration at half of the fitted maximal effect
# Summary of the method: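 HTR2A-CHO cells, plated 18 h at 37 C/5% CO2, dye-loaded 1 h at 37 C; compounds in DMSO added by pin tool (agonist mode). Intracellular calcium flux read as kinetic fluorescence on FDSS over 2 min at 1 s intervals.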
# [9] = biological target: Muscarinic acetylcholine receptor M1 (Homo sapiens) (UniProt P11229); assay: Cholinergic receptor muscarinic 1 (CHRM1) small molecule antagonists, cell-based qHTS assay (AID 1963588); further: nearly all actives have a fitted effect of over 40% in size
# Chain of Muscarinic acetylcholine receptor M1 (Homo sapiens) (P11229 whole entry, looked up): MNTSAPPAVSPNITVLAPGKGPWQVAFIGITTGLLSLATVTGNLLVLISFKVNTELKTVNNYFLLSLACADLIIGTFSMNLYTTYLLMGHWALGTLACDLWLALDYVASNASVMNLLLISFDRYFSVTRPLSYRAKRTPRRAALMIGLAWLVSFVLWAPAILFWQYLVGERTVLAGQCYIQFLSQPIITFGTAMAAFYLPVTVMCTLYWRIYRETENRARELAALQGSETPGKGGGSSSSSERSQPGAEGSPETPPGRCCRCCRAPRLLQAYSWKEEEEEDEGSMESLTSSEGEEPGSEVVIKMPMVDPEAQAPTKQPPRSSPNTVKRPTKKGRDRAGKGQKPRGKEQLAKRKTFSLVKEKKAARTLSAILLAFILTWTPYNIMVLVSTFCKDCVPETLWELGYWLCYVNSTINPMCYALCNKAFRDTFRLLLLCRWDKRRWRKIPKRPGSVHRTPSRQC
# Summary of the method: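 CHRM1-CHO calcium-flux assay, antagonist mode. Cells were seeded 18 h, dye-loaded 1 h at 37 C and given compound for 5 min at RT, then acetylcholine was added at 50nM. FDSS fluorescence was read 3 min; 15 concentrations, three runs.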
# [10] = biological target: Muscarinic acetylcholine receptor M1 (Homo sapiens) (UniProt P11229); assay: Cholinergic receptor muscarinic 1 (CHRM1) small molecule agonists, cell-based qHTS assay (AID 1963589); further: nearly all actives have a fitted effect of over 35% in size
# Summary of the method: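 Stable CHRM1-CHO cells (human receptor) were incubated 18 h, dye-loaded for 1 h at 37 C and exposed to test compounds for agonist activity, with calcium-dependent fluorescence followed kinetically.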
# [11] = cAMP Responsive Elements (CRE) small molecule agonists, cell-based qHTS assay (AID 1963590)
# Summary of the method: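 FRET-based beta-lactamase readout (LiveBLAzer B/G, 2 h RT) quantified CRE activation in HEK 293T CRE-bla cells after 3 h treatment with DMSO-dissolved compounds.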
# [12] = biological target: Beta-2 adrenergic receptor (Homo sapiens) (UniProt P07550); assay: Adrenergic beta2 receptor (ADRB2) small molecule antagonists, cell-based qHTS assay (AID 1963592); further: nearly all actives have a fitted effect of over 50% in size; further: potency means the concentration at half of the fitted maximal effect
# Chain of Beta-2 adrenergic receptor (Homo sapiens) (P07550 whole entry, looked up): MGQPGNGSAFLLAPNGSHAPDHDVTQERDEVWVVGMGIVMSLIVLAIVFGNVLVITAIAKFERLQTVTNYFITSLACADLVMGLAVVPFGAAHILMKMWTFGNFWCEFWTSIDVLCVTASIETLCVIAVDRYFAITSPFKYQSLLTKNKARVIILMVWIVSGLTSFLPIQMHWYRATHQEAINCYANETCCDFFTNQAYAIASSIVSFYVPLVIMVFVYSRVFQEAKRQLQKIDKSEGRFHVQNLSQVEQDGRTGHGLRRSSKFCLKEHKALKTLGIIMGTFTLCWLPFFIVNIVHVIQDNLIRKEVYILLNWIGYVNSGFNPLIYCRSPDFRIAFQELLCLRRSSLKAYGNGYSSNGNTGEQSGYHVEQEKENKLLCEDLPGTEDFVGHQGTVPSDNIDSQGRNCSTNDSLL
# Summary of the method: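 Cells (CHO, stable ADRB2 overexpression) incubated 18-20hr at 37C; compounds added from DMSO; agonist mix (1nM isoproterenol, 100uM IBMX, 25uM Ro-20-1724) added; 0.5hr RT; d2-cAMP and anti-cAMP-cryptate added; 1hr RT; 665/615 nm read.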
# [13] = biological target: D(2) dopamine receptor (Homo sapiens) (UniProt P14416); assay: Dopamine D2 receptor (DRD2) small molecule agonists, cell-based qHTS assay (AID 1963594); further: nearly all actives have a fitted effect of over 35% in size
# Chain of D(2) dopamine receptor (Homo sapiens) (P14416 whole entry, looked up): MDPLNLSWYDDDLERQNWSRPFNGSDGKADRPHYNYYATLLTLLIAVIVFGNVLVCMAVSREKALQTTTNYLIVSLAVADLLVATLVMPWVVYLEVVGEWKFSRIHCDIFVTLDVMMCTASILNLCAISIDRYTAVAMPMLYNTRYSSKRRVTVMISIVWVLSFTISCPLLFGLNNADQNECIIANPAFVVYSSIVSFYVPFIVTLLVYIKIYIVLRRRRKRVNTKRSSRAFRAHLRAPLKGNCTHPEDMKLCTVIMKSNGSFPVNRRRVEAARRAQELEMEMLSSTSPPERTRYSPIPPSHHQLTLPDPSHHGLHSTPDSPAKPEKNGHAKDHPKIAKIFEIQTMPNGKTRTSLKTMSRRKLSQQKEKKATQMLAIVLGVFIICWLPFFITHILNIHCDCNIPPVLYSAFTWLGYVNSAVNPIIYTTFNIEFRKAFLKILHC
# Summary of the method: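 HEK293 cells stably expressing DRD2 were cultured 24 h at 37 C, then given Ro20-1724 (0.1 mM final) and compounds for 10 min at room temperature. NKH477 (200nM) was then added for 30 min. cAMP was read by HTRF.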
# [14] = biological target: D(2) dopamine receptor (Homo sapiens) (UniProt P14416); assay: Dopamine D2 receptor (DRD2) small molecule antagonists, cell-based qHTS assay (AID 1963595; active means well fitted inhibition curve with a large enough effect in the signal ratio in the repeat runs, with a control signal flat; the % refers to the signal ratio; further: potency means the concentration at half of the fitted maximal effect)
# Summary of the method: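 Human DRD2 antagonist qHTS measuring cAMP by HTRF. The cells are exposed to compound for 10 min, then to NKH477 (200 nM) and quinpirole (12 nM) for 30 min at RT, with Ro20-1724 (0.1 mM) present throughout.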
# [15] = cAMP Responsive Elements (CRE) small molecule antagonists, cell-based qHTS assay (AID 1963591; active means well fitted inhibition curve with a large enough effect in the signal ratio in the repeat runs, not every such curve was filed as active; the % refers to the signal ratio)
# Summary of the method: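 qHTS in CRE-bla HEK 293T cells: compound in DMSO, then 0.25 uM NKH477 (final), 3 h at 37 °C/5% CO2; beta-lactamase FRET read-out after 2 h substrate incubation.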
# [16] = biological target: Beta-2 adrenergic receptor (Homo sapiens) (UniProt P07550); assay: Adrenergic beta2 receptor (ADRB2) small molecule agonists, cell-based qHTS assay (AID 1963593);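 further: CHO cells stably overexpressing human ADRB2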
# Summary of the method: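 CHO cells stably over-expressing ADRB2 were plated overnight at 37C, then dosed with compounds plus a stimulation mix containing 100uM IBMX and 25uM Ro-20-1724 for 0.5hr at room temperature. cAMP was measured by HTRF competition, 1hr.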
# [17] = p53 small molecule agonists, cell-based qHTS assay with human liver microsomes (AID 1963577)
# Summary of the method: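 p53RE-bla reporter cells were pre-incubated 5 h at 37 C, then treated with compounds plus human liver microsomes (0.5 mg/mL final) and NADPH (0.5 mg/mL final) for 16 h at 37 C. Beta-lactamase activity was read by LiveBLAzer fluorescence after 2 h at room temperature.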
# [18] = p53 small molecule agonists, cell-based qHTS assay with rat liver microsomes (AID 1963578)
# Summary of the method: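 p53RE-bla cells were exposed to compounds together with rat liver microsomes (0.5 mg/mL final) and NADPH (0.5 mg/mL final) for 16 h at 37 C, then read by LiveBLAzer beta-lactamase fluorescence after 2 h at room temperature.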
# [19] = p53 small molecule agonists, cell-based qHTS assay (AID 1963582; active means well fitted activation curve with a large enough effect in the signal ratio in the repeat runs, not every such curve was filed as active; the % refers to the signal ratio)
# Summary of the method: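 Agonist activity was scored from beta-lactamase FRET fluorescence in p53RE-bla cells treated 16 h at 37 C with compounds in DMSO, substrate incubation being 2 h at room temperature.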
# [20] = biological target: Gonadotropin-releasing hormone receptor (Homo sapiens) (UniProt P30968); assay: Human gonadotropin-releasing hormone receptor (GnRHR) small molecule agonists, calcium flux assay in GnRHR-HEK293 cells (AID 1920063); further: nearly all actives have a fitted effect of over 35% in size; further: potency means the concentration at half of the fitted maximal effect
# Chain of Gonadotropin-releasing hormone receptor (Homo sapiens) (P30968 whole entry, looked up): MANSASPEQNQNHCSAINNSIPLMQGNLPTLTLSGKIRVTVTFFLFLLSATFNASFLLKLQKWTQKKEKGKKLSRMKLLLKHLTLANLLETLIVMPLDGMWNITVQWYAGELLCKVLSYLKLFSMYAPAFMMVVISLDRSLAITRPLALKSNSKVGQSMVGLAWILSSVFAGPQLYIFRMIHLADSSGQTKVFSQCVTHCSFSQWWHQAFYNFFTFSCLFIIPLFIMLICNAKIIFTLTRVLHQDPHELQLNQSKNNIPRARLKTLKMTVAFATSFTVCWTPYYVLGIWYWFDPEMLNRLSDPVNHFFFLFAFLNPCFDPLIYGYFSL
# Summary of the method: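 Tox21-format agonist screen using human GnRHR-expressing HEK293 cells and a fluorescent calcium dye; kinetic 3-min fluorescence reading after compound addition, 15-point concentration series run in triplicate.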
Structure (SMILES),Potency [1],Potency [2],Potency [3],Potency [4],Potency [5],Potency [6],Potency [7],Potency [8],Potency [9],Potency [10],Potency [11],Potency [12],Potency [13],Potency [14],Potency [15],Potency [16],Potency [17],Potency [18],Potency [19],Potency [20]
NNC(=O)OCc1ccccc1,inactive,inactive,inactive,inactive,inactive,inactive,inactive,inactive,inactive,inactive,inactive,inactive,inactive,inactive,,,,,,
CCCCCCCC#N,inactive,inactive,inactive,32.4 µM (active),,inactive,inactive,inactive,,inactive,inactive,inactive,inactive,inactive,inactive,inactive,,,,
CC1=CCC(C(C)C)C=C1 (centres undefined),inactive,inactive,inactive,inactive,inactive,inactive,inactive,,inactive,inactive,inactive,inactive,inactive,inactive,inactive,inactive,inactive,inactive,inactive,
CCOC(=O)C1=C[C@]2(CC)CCCN3CCc4c(n1c1ccccc41)[C@@H]32,inactive,inactive,,inactive,inactive,,inactive,23.9 µM (active),inactive,inactive,inactive,inactive,,inactive,inactive,inactive,inactive,inactive,,
OC(CN1CCC(Cc2ccc(F)cc2)CC1)c1ccc(Cl)cc1 (centres undefined),29.8 µM (active),inactive,inactive,inactive,inactive,inactive,1.63 µM (active),,,inactive,inactive,,inactive,inactive,inactive,,inactive,inactive,,
CCCCCOC(=O)c1ccc(O)cc1,inactive,,,,inactive,inactive,9.54 µM (active),35.1 µM (active),,inactive,,inactive,inactive,inactive,,inactive,,,,inactive
O=S(=O)(O)c1cc(O)ccc1O,inactive,inactive,inactive,,,,inactive,inactive,inactive,inactive,inactive,inactive,inactive,inactive,inactive,inactive,,,,
CCCCCCCCCCCCSC#N,inactive,inactive,inactive,inactive,,inactive,inactive,inactive,inactive,inactive,inactive,inactive,inactive,inactive,,,inactive,inactive,inactive,
CN(C/C=C/c1ccccc1)Cc1cccc2ccccc12,,inactive,inactive,inactive,inactive,inactive,,inactive,inactive,inactive,,inactive,inactive,6.68 µM (active),,,inactive,inactive,inactive,inactive
O=C1c2ccccc2C(=O)c2c1ccc(O)c2O,,inactive,inactive,inactive,inactive,inactive,inactive,inactive,inactive,inactive,inactive,inactive,inactive,,inactive,inactive,inactive,inactive,inactive,inactive
CCCCCCCC/C=C\CCCCCCCC(=O)NCc1ccc(O)c(OC)c1,,inactive,inactive,inactive,inactive,inactive,inactive,,inactive,inactive,,inactive,inactive,inactive,inactive,,inactive,inactive,inactive,inactive
O=[N+]([O-])C1(Br)COCOC1,,inactive,inactive,inactive,inactive,inactive,inactive,,inactive,inactive,inactive,inactive,inactive,inactive,inactive,inactive,inactive,inactive,inactive,38.9 µM (active)
CC(C(=O)O)c1ccc(C(=O)c2cccs2)cc1 (centres undefined),inactive,,,inactive,inactive,,inactive,inactive,inactive,inactive,,,,inactive,,,inactive,inactive,inactive,
CC1(C)O[C@@H]2C[C@H]3[C@@H]4CCC5=CC(=O)C=C[C@]5(C)[C@H]4[C@@H](O)C[C@]3(C)[C@]2(C(=O)CO)O1,,inactive,inactive,inactive,inactive,inactive,,inactive,inactive,inactive,,inactive,inactive,,,inactive,inactive,inactive,inactive,inactive
O=C(c1ccc(F)cc1)C1CCN(CCn2c(=S)[nH]c3ccccc3c2=O)CC1,,inactive,inactive,inactive,inactive,inactive,,,,inactive,,29.8 µM (active),,,,,inactive,inactive,inactive,inactive
O=C(/C=C/c1ccc(O)c(O)c1)O[C@@H](C(=O)O)[C@@H](OC(=O)/C=C/c1ccc(O)c(O)c1)C(=O)O,,inactive,inactive,inactive,inactive,inactive,,inactive,inactive,inactive,inactive,inactive,,,inactive,,inactive,inactive,inactive,inactive

# Reference: PubChem BioAssay (Tox21)
